Inconclusive results are not listed. Where a call stands in place of a potency, no number is given. Activity calls are given as the source filed them. Unless noted, calls follow the shape of the dose curve; as a rule, active = well fitted curve in the direction sought with a large enough effect in the repeat runs; inconclusive = weak or mixed curves; inactive = no such curve, though single readings can be large; an effect the other way counts as inactive or inconclusive.
How the values were obtained:
[1] = qHTS assay to identify small molecule antagonists of the retinoic acid receptor (RAR) signaling pathway (AID 1159552; also: nearly all actives have a fitted effect of over 50% in size)
Method in brief: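 Retinol at 1 uM final stimulated RARE-luciferase expression in C3RL4 cells exposed to test compounds for 6 hr at 37 C. Reduced luminescence, read 30 min after detection reagent, indicated pathway antagonism.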

[2] = qHTS assay to identify small molecule agonists of the retinoic acid receptor (RAR) signaling pathway (AID 1159553); also: potency is read from the fitted curve at half-maximal effect
Method in brief: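 C3RL4 cells carrying a RARE luciferase reporter were plated overnight at 37 C, then exposed to compounds in DMSO for 6 hr at 37 C and 5% CO2. Luminescence was read 30 min after luciferase reagent addition at room temperature.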

[3] = qHTS assay to identify small molecule antagonists of the estrogen related receptor (ERR) signaling pathway from Tox21 library - cell viability counter screen (AID 1224834); also: nearly all actives have a fitted effect of over 30% in size; also: potency is read from the fitted curve at half-maximal effect
Method in brief: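 ERR reporter cells were plated 6 h before compound addition, then exposed to test compounds in DMSO for 17.5 h at 37 C. Viability was read as CellTiter-Fluor fluorescence after a 30-minute incubation at 37 C.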

[4] = molecular target: Luciferin 4-monooxygenase (Photinus pyralis) (UniProt P08659); experiment: qHTS assay to identify small molecule inhibitors of firefly luciferase (AID 1224835); also: nearly all actives have a fitted effect of over 25% in size; also: potency is read from the fitted curve at half-maximal effect
Sequence of Luciferin 4-monooxygenase (Photinus pyralis) (P08659 whole entry, looked up): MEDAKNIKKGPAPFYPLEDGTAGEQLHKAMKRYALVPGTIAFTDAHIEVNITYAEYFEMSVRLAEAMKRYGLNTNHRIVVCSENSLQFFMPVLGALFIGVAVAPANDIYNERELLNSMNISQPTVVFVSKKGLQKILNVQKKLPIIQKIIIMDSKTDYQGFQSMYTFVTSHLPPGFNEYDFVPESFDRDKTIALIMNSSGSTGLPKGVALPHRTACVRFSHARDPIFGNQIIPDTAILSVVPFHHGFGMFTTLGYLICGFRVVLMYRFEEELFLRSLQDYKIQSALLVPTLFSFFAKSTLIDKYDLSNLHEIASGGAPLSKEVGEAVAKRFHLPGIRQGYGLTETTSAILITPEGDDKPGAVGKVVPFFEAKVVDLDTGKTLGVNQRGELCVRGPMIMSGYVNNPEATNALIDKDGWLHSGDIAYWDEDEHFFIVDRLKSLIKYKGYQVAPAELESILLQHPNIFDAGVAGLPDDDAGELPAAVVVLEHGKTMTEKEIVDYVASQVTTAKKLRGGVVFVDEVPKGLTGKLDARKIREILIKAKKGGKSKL
Method in brief: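 Inhibition of purified Photinus luciferase is measured by luminescence. Substrate levels (D-luciferin, ATP) sit at their KM values. Each compound is tested in a concentration series.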

[5] = qHTS assay to identify small molecule agonists of the constitutive androstane receptor (CAR) signaling pathway - cell viability counter screen (AID 1224836); also: nearly all actives have a fitted effect of over 45% in size; also: potency is read from the fitted curve at half-maximal effect
Method in brief: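 Cells were seeded and incubated 4 hrs. Compounds were added across 15 concentrations together with PK11195 at 0.75 uM final. Plates were incubated 23 hrs at 37 C. CellTiter-Fluor was added and fluorescence measured.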

[6] = qHTS assay to identify small molecule antagonists of the constitutive androstane receptor (CAR) signaling pathway - cell viability counter screen (AID 1224837); also: nearly all actives have a fitted effect of over 45% in size; also: potency is read from the fitted curve at half-maximal effect
Method in brief: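 HepG2 cells stably expressing hCAR and a CYP2B6-2.2kb reporter were plated and pre-incubated 4 hr at 37 C/5% CO2, then given compounds at 15 concentrations plus 50 nM CITCO (final). After 23 hr, viability was read by CellTiter-Fluor fluorescence.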

[7] = molecular target: Nuclear receptor subfamily 1 group I member 3 (Homo sapiens) (UniProt Q14994); experiment: qHTS assay to identify small molecule antagonists of the constitutive androstane receptor (CAR) signaling pathway (AID 1224838); also: nearly all actives have a fitted effect of over 40% in size; also: potency is read from the fitted curve at half-maximal effect
Sequence of Nuclear receptor subfamily 1 group I member 3 (Homo sapiens) (Q14994 whole entry, looked up): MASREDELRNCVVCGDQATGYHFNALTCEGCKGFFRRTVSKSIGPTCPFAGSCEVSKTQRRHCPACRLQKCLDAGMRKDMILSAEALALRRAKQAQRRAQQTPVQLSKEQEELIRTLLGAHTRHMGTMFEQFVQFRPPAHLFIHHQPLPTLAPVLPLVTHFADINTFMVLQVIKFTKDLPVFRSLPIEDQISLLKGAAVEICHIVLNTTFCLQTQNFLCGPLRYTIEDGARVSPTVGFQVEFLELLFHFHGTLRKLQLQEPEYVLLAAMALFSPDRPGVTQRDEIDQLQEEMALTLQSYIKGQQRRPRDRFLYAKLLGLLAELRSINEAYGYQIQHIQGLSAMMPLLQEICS
Method in brief: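 HepG2 cells stably co-transfected with hCAR and a CYP2B6-2.2kb luciferase reporter were seeded 4 h before compound addition at 15 concentrations. Cells were stimulated with 50 nM CITCO (final) for 24 h at 37 C; luciferase luminescence was then read.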

[8] = molecular target: Nuclear receptor subfamily 1 group I member 3 (Homo sapiens) (UniProt Q14994); experiment: qHTS assay to identify small molecule agonists of the constitutive androstane receptor (CAR) signaling pathway (AID 1224839); also: nearly all actives have a fitted effect of over 15% in size; also: potency is read from the fitted curve at half-maximal effect
Method in brief: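 Cells were plated and incubated 4 hrs, then dosed with compounds at 15 concentrations. PK11195 was added to 0.75 uM final. After 24 hrs at 37 C, luciferase luminescence was measured.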

[9] = qHTS assay to identify small molecule antagonists of the estrogen related receptor signaling pathway with the pleiotropic PPARgamma coactivator (PGC) from Tox21 10K library - cell viability counter screen (AID 1224840; active = well fitted cell-killing curve with a large enough effect in the repeat runs, not every such curve was filed as active; also: nearly all actives have a fitted effect of over 40% in size; also: potency is read from the fitted curve at half-maximal effect)
Method in brief: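 PGC/ERR cells were seeded at 2,000 cells/well and left 6 hours at 37 C/5% CO2 before pin-tool addition of compounds in DMSO. After 17.5 hours at 37 C, CellTiter-Fluor was added and fluorescence read 30 minutes later.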

[10] = qHTS assay to identify small molecule antagonists of the estrogen related receptor signaling pathway with the pleiotropic PPARgamma coactivator (PGC) from Tox21 10K library (AID 1224841; call rule not given here; also: actives are mostly falling curves and most rising ones were filed inactive; nearly all actives have a fitted effect of over 50% in size; also: potency is read from the fitted curve at half-maximal effect)
Method in brief: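 PGC/ERR reporter cells were seeded at 2,000 cells/well and held 6 hours at 37 C/5% CO2 before pin-tool addition of compounds in DMSO. After 18 hours at 37 C, One-Glo was added and luminescence read after 30 minutes at room temperature.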

[11] = qHTS assay to identify small molecule agonists of the hypoxia (HIF-1) signaling pathway - cell viability counter screen (AID 1224844; calls by dose curve; also: nearly all actives have a fitted effect of over 50% in size; also: potency is read from the fitted curve at half-maximal effect)
Method in brief: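 HRE-bla ME-180 cells in medium with 0.5% dialyzed FBS were preincubated 5 hrs at 37C, exposed to compounds for 17 hrs, then viability was read as CellTiter-Glo luminescence after 30 min at room temperature, in the reporter wells.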

[12] = qHTS assay to identify small molecule antagonists of the retinoid acid receptor (RAR) signaling pathway - cell viability counter screen (AID 1159551); also: nearly all actives have a fitted effect of over 35% in size
Method in brief: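 C3RL4 cells were seeded overnight at 37 C, then treated with compounds plus 1 uM (final) retinol for 6 h at 37 C. Viability was read as ATP by CellTiter-Glo luminescence after 30 min at room temperature.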

[13] = molecular target: Thyrotropin receptor (Homo sapiens) (UniProt P16473); experiment: qHTS assay to identify small molecule agonists of the thyroid stimulating hormone receptor (TSHR) signaling pathway (AID 1224843; calls by dose curve; also: nearly all actives have a fitted effect of over 45% in size)
Sequence of Thyrotropin receptor (Homo sapiens) (P16473 whole entry, looked up): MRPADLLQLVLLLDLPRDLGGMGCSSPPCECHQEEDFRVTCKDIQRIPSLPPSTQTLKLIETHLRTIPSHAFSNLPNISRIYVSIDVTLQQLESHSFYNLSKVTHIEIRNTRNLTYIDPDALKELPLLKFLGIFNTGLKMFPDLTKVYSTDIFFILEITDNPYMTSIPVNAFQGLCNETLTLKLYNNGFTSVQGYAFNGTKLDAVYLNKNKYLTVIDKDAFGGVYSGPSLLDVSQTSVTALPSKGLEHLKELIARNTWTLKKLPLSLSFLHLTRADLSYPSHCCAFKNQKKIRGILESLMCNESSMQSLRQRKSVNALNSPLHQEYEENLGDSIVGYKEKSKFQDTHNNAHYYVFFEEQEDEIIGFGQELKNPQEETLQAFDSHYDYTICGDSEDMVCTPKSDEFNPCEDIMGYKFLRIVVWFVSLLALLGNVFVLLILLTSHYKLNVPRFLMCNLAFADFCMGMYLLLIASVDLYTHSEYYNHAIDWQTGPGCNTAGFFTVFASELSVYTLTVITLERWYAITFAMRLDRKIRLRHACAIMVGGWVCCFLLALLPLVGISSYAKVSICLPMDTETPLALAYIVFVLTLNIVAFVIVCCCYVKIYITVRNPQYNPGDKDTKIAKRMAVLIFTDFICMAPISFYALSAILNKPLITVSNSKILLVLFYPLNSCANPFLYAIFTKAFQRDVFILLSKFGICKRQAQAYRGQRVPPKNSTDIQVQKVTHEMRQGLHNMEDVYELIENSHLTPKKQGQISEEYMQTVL
Method in brief: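 Screening of the Tox21 10K collection used HEK293 cells engineered with TSHR at 800 cells per well. After a 30-min room-temperature compound exposure, HTRF cAMP reagents were added and fluorescence recorded 1 h later.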

[14] = qHTS assay to identify small molecule agonists of the estrogen related receptor signaling pathway with the pleiotropic PPARgamma coactivator (PGC) from Tox21 10K library (AID 1224842); also: nearly all actives have a fitted effect of over 15% in size
Method in brief: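 Luminescence from One-Glo (30 min, room temperature) measured after PGC/ERR cells had 18 h at 37 C with pinned compound (23 nL in DMSO). Cells had been seeded at 2,000 per well and pre-incubated 6 h.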

SMILES | Potency [1] | Potency [2] | Potency [3] | Potency [4] | Potency [5] | Potency [6] | Potency [7] | Potency [8] | Potency [9] | Potency [10] | Potency [11] | Potency [12] | Potency [13] | Potency [14]
CCN(CC)c1ccc(N)cc1 | inactive | 3.15 µM (active) | 28.1 µM (active) | 41 µM (active) | 31.5 µM (active) | 28.1 µM (active) | 62.8 µM (active) | 7.05 µM (active) | 25 µM (active) | 2.5 µM (active) | inactive | – | – | –
CCc1cccc(C)c1 | – | – | inactive | inactive | – | inactive | inactive | inactive | inactive | – | inactive | inactive | inactive | –
C/C=C/c1ccc(OC)c(OC)c1 | – | – | inactive | inactive | inactive | – | – | – | inactive | – | inactive | inactive | inactive | –
CC(C(O)c1ccccc1)N(C)CCOC(c1ccccc1)c1ccccc1 (stereo not given) | – | – | 29.8 µM (active) | inactive | – | – | – | inactive | – | – | inactive | inactive | inactive | –
C[Si](C)O[Si](C)C | – | – | inactive | inactive | – | inactive | inactive | – | inactive | – | inactive | inactive | inactive | –
COc1cccc(CCc2ccccc2OCC(CN(C)C)OC(=O)CCC(=O)O)c1 (stereo not given) | – | – | – | inactive | inactive | inactive | inactive | inactive | inactive | inactive | 19 µM (active) | inactive | inactive | inactive
Cc1occc1SSc1ccoc1C | – | – | – | inactive | inactive | inactive | – | inactive | – | – | – | inactive | inactive | –
C=CC(=C)CCC=C(C)C | – | – | inactive | inactive | inactive | – | – | – | inactive | – | inactive | inactive | – | –
CN1[C@@H]2CC[C@H]1CC(OC(=O)C(CO)c1ccccc1)C2 (stereo not given in full) | – | – | inactive | – | – | inactive | – | – | inactive | – | inactive | inactive | – | –
Nc1ncnc2c1ncn2[C@@H]1O[C@H](COP(=O)(O)O)[C@@H](O)[C@H]1O | inactive | inactive | inactive | inactive | inactive | – | inactive | inactive | inactive | – | inactive | – | inactive | –
CCO[Si](CCCSSSSCCC[Si](OCC)(OCC)OCC)(OCC)OCC | – | – | – | inactive | inactive | – | – | inactive | inactive | – | 19.5 µM (active) | inactive | – | –
